From PubChem BioAssay (Tox21)
“And” between values parts separate entries of the source, which are not always exact repeats. Identical values can stand only once. Results filed as inconclusive are left out. The source made the active and inactive calls. Unless noted, the call rests on the fitted dose curve; in most records, active means well fitted curve in the direction sought with a large enough effect in the repeat runs; inconclusive means weak or mixed curves; inactive means no such curve, though single readings can be large; an effect the other way counts as inactive or inconclusive.

Assays:
[1] = qHTS assay for small molecules that induce genotoxicity in human embryonic kidney cells expressing luciferase-tagged ATAD5 (AID 651632); further: nearly all actives have a fitted effect of over 15% in size
Outline: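 HEK293T cells carrying a luciferase reporter tagged to ATAD5 were exposed to compound or DMSO vehicle for 16 hr at 37C, 5% CO2. Amplite was added, and after 30 min at room temperature luciferase activity was read as a marker of ATAD5 induction.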

[2] = qHTS assay for small molecule agonists of the p53 signaling pathway - cell viability (AID 651633; calls by dose curve; further: nearly all actives have a fitted effect of over 30% in size; further: potency means the concentration at half of the fitted maximal effect)
Outline: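 Viability counter-read: CellTiter-Glo luminescence (30 min, room temperature) in the same p53RE-bla plates. These plates had been exposed to compounds for 16 h at 37 C.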

[3] = qHTS assay for small molecules that induce genotoxicity in human embryonic kidney cells expressing luciferase-tagged ATAD5 - cell viability (AID 651634; calls by dose curve; further: nearly all actives have a fitted effect of over 25% in size; further: potency means the concentration at half of the fitted maximal effect)
Outline: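 HEK293T cells expressing luciferase-tagged ATAD5 were exposed to compound or DMSO for 15.5 hr at 37C, 5% CO2. Viability was then read as live-cell protease activity by CellTiter-Fluor fluorescence after 30 min at 37C.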

[4] = qHTS assay for small molecule disruptors of the mitochondrial membrane potential (AID 720635); further: potency means the concentration at half of the fitted maximal effect
Outline: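 Mitochondrial membrane potential tracked with Mito-MPS dye, red aggregates (ex 540/em 590 nm) against green monomers (ex 490/em 535 nm). Compound treatment 1 hr at 37C, dye 30 min in HepG2.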

[5] = qHTS assay to test for compound auto fluorescence at 590 nm (red) in HepG2 cells (AID 720674)
Outline: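 We screened compounds on adherent HepG2 cells, incubating them for an hour at 37 C in 5% CO2 before reading emission at 590 nm under 540 nm excitation; values reflect equivalence to Rose Bengal sodium fluorescence.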

[6] = qHTS assay to test for compound auto fluorescence at 535 nm (green) in HepG2 cells (AID 720675)
[7] = qHTS assay to test for compound auto fluorescence at 590 nm (red) in HEK293 cells (AID 720679)
Outline: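 Autofluorescence equivalency to Rose Bengal sodium, 540/590nm, in HEK293 cells exposed overnight to 23 nL compound per well.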

[8] = qHTS assay to test for compound auto fluorescence at 535 nm (green) in HEK293 cells (AID 720680)
[9] = qHTS assay to test for compound auto fluorescence at 460 nm (blue) in HEK293 cell free culture (AID 720681)
Outline: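 Blue fluorescence (Ex 405/Em 460 nm, triamterene-equivalent) was read immediately after pin transfer of compound or DMSO into medium (DMEM, 10% FBS) without cells.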

[10] = qHTS assay to test for compound auto fluorescence at 535 nm (green) in HEK293 cell free culture (AID 720682)
Outline: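 Using fluorescein as calibrant, autofluorescence was quantified at 485/535 nm in cell-free DMEM containing 10% FBS after pintool addition of compound or vehicle.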

[11] = qHTS assay to test for compound auto fluorescence at 590 nm (red) in HEK293 cell free culture (AID 720683)
Outline: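 Red-channel autofluorescence of compounds in culture medium (DMEM, 10% FBS), no cells, measured at 540/590 nm. Rose Bengal sodium is the reference fluorophore for equivalence.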

[12] = qHTS assay to test for compound auto fluorescence at 590 nm (red) in HepG2 cell free culture (AID 720684)
Outline: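 Plate contents were MEM with 10% FBS plus test compound or DMSO, no cells. Fluorescence was recorded with 540 nm excitation and 590 nm emission.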

[13] = qHTS assay to test for compound auto fluorescence at 460 nm (blue) in HepG2 cell free culture (AID 720685)
Outline: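 Compound (23 nL) or DMSO pinned into cell-free MEM with 10% FBS; blue fluorescence read at 405/460 nm excitation/emission, expressed as auto-fluorescence equivalency to triamterene.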

[14] = qHTS assay to test for compound auto fluorescence at 535 nm (green) in HepG2 cell free culture (AID 720686)
[15] = qHTS assay to test for compound auto fluorescence at 460 nm (blue) in HepG2 cells (AID 720687)
Outline: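 Blue-channel autofluorescence (Ex/Em 405/460 nm, triamterene-equivalent) was measured after 1 hr compound exposure at 37 C, 5% CO2. Cells were HepG2, plated overnight at 37 C in MEM plus 10% FBS.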

[16] = qHTS assay to test for compound auto fluorescence at 460 nm (blue) in HEK293 cells (AID 720678)
Outline: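 Auto fluorescence in the blue band was quantified as triamterene equivalency. HEK293 cells were seeded at 2,000/well, dosed after a 4-5 hr attachment, and kept overnight at 37C before the 405/460 nm reading.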

[17] = qHTS assay for small molecule agonists of the p53 signaling pathway (AID 651631; calls by dose curve; further: nearly all actives have a fitted effect of over 15% in size)
Outline: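 Stably transfected HCT-116 cells (beta-lactamase behind p53 response elements) get compounds after a 5 h settling period; 16 h later at 37 °C, FRET substrate is loaded and fluorescence read after 2 h.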

[18] = target: Glucocorticoid receptor (Homo sapiens) (UniProt P04150); test: qHTS assay to identify small molecule agonists of the glucocorticoid receptor (GR) signaling pathway (AID 720691; active means well fitted activation curve with a large enough effect in the signal ratio in the repeat runs, not every such curve was filed as active; the % refers to the signal ratio)
Chain of Glucocorticoid receptor (Homo sapiens) (P04150 whole entry, looked up): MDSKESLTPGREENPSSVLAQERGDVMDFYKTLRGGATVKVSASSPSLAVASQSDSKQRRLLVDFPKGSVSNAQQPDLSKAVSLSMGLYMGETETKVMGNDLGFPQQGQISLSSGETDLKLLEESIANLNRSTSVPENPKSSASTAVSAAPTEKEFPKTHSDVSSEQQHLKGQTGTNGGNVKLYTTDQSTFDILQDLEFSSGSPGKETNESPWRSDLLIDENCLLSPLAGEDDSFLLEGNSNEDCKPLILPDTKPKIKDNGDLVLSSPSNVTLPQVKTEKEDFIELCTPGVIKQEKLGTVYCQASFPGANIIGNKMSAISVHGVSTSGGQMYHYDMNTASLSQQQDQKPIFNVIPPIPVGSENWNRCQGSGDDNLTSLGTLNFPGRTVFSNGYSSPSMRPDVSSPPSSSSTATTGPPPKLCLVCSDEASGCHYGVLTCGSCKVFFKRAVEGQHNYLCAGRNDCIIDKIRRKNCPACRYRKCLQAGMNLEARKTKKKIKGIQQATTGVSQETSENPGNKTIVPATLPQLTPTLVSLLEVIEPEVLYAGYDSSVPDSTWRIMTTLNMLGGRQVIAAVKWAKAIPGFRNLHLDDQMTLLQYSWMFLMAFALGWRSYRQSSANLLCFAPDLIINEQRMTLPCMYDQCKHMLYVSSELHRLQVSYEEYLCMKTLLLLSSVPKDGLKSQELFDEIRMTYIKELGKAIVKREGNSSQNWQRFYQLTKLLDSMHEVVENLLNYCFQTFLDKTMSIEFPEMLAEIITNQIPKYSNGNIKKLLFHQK
Outline: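 GR-bla HeLa cells (beta-lactamase reporter under glucocorticoid response element) were plated 4 h at 37 C/5% CO2, given compounds in DMSO, and incubated 18 h at 37 C. LiveBLAzer B/G FRET substrate was added for 2 h at room temperature, then fluorescence intensity read.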

[19] = qHTS assay for small molecule disruptors of the mitochondrial membrane potential - cell viability (AID 720634; calls by dose curve; further: nearly all actives have a fitted effect of over 20% in size; further: potency means the concentration at half of the fitted maximal effect)
Outline: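 HepG2 cells seeded overnight at 37 C, then exposed to compound or DMSO for 1 hr at 37 C, 5% CO2. m-MPI dye added, then CellTiter-Glo for 30 min at room temperature; viability read as ATP luminescence.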

[20] = target: Glucocorticoid receptor (Homo sapiens) (UniProt P04150); test: qHTS assay to identify small molecule antagonists of the glucocorticoid receptor (GR) signaling pathway (AID 720692; active means well fitted inhibition curve with a large enough effect in the signal ratio in the repeat runs, not every such curve was filed as active; the % refers to the signal ratio; further: potency means the concentration at half of the fitted maximal effect)
Outline: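 GR-bla HeLa cells (beta-lactamase reporter under glucocorticoid response element) were pre-plated 4 h at 37 C, treated with compounds plus 5 nM dexamethasone (final) for 18 h, then read by LiveBLAzer B/G FRET fluorescence after 2 h.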

Measured: Potency

CCCCCCCCCCCC[N+](C)(C)CCOc1ccccc1
active: [2] 29.8 µM and 21.7 µM | [3] 29.8 µM and 61.1 µM | [4] 26.6 µM and 30.6 µM
not listed: [16] | [17] | [18] | [19] | [20]
inactive: all other assays above

C=CCSSCC=C
not listed: [9] | [17] | [18] | [19] | [20]
inactive: all other assays above

CCC1(C2=NCCN2)Cc2ccccc2O1 (stereo not drawn)
not listed: [9] | [10] | [16] | [17] | [18] | [19] | [20]
inactive: all other assays above

FC(Cl)(Cl)C(F)(Cl)Cl
not listed: [3] | [9] | [12] | [17] | [18] | [19] | [20]
inactive: all other assays above

CCNC(=O)NC(=O)/C(C#N)=N/OC
not listed: [4] | [12] | [17] | [18] | [19] | [20]
inactive: all other assays above

C=CCOCC1CO1 (stereo not drawn)
inactive: [17] | [5] | [6] | [7] | [8] | [10] | [11] | [13] | [14] | [15] | [18]

CC(Oc1cc(Cl)c(Cl)cc1Cl)C(=O)O (stereo not drawn)
not listed: [4] | [17]
inactive: all other assays above

O=C(Cc1ccccc1)c1ccccc1
not listed: [3] | [4] | [17]
inactive: all other assays above

CCC(C)(C)c1ccc(O)c(C(C)(C)CC)c1
active: [2] 21.4 µM and 27.3 µM | [3] 53.9 µM | [19] 6.04 µM | [4] 1.52 µM and 1.37 µM
not listed: [17] | [18] | [20]
inactive: all other assays above

O=C(N/N=C/c1ccc([N+](=O)[O-])o1)c1cc([N+](=O)[O-])cc([N+](=O)[O-])c1O
active: [2] 26.6 µM
not listed: [3] | [4] | [16] | [17]
inactive: all other assays above

O=P(OCC(Br)CBr)(OCC(Br)CBr)OCC(Br)CBr (stereo not drawn)
active: [20] 55.7 µM
not listed: [4] | [10] | [17] | [19]
inactive: all other assays above

O=C(O)C(F)(F)C(F)(F)C(F)(F)C(F)(F)C(F)(F)C(F)(F)C(F)(F)C(F)(F)F
active: [2] 61.1 µM
not listed: [3] | [4] | [9] | [12] | [17] | [19]
inactive: all other assays above

O=C(O)COc1cc(Cl)c(Cl)cc1Cl
not listed: [4] | [17]
inactive: all other assays above

Cc1nc(N(C)C)nc(OC(=O)N(C)C)c1C
not listed: [12] | [16] | [17]
inactive: all other assays above

O=C(N[C@H]1CN2CCC1CC2)c1ccc2c(c1)OCCO2
not listed: [17]
inactive: all other assays above
